From PubChem BioAssay (NCI) come the findings set out here.

The panel holds about 83,000 compounds, 20% with a hit somewhere; the sample as a whole holds those more often.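 The endpoint reported here, percent growth, reads 100 for growth as untreated, 0 for no net growth and -100 for all cells dead.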 Active and inactive are the calls of the source. How the source made its calls: active means growth percent below 10; inactive means the rest.

This test deals with HL-60(TB) leukemia. Description: NCI-60 one-dose screen, 48 h (100 = growth as untreated, 0 = no growth, -100 = all killed). To be noted: 10 µM unless noted.
With `COc1cc(C2C=C(c3ccc(Cl)cc3)N=C3SC(C)=CN32)cc(OC)c1OC` (stereo not given), the growth was 93.6% (inactive).
In the case of `COc1cc(C(=O)c2cc(C)c3[nH]c4ccc(C)cc4c3c2C)cc(OC)c1OC` it was -2.6% (active); in that of `COc1ccc(CN2c3ccccc3CCc3ccccc32)cc1F`, -25.7% (active).
As for `CCC(OC(=O)CC(C)C)c1ccccc1` (stereo not given), the figure is 102% (inactive).
Regarding `Oc1ccc(Cc2ccc(O)c3ncccc23)c2cccnc12`, the growth is 5.77% (active).
As for `CC(C)CCC[C@@H](C)[C@H]1CC[C@H]2[C@@H]3CC[C@H]4C/C(=N/O)CC[C@]4(C)[C@H]3CC[C@]12C`, the figure is 104% (inactive); as for `COc1ccc2cc(C(C)C(=O)Nc3ccc(-c4n[nH]c(=S)n4C4CCCCC4)cc3)ccc2c1` (stereo not given), 73.6% (inactive); as for `OC(c1cc(C23CC4CC(CC(C4)C2)C3)nc2c(Cl)cc(Cl)cc12)C1CCCCN1` (stereo not given), -47.7% (active).
Consider `CC(C)=C1CCC(C)C/C1=N\N=C(N)N` (stereo not given), for which the growth was 104% (inactive).
On to `CCOC(=O)c1ccc(NC(=O)Nc2nccs2)cc1`, for which the growth was -50.1% (active).
In the case of `C=C(C)[C@@H]1CC[C@]2(C)[C@H](CC(=O)N[C@H]3[C@@H]4C[C@](C)(C(=O)OC)CC[C@]4(C)CC[C@]32C)[C@@]1(C)CCC#N` it was 83.1% (inactive); in that of `O=C(/C=C/c1ccco1)Nc1ncc(Cc2cc(Cl)ccc2Cl)s1`, -50% (active).
For `CCOC(=O)C1=C(C)c2ccc(OC)c(OC)c2C1`, the growth is 106% (inactive).
On to `O=C1/C(=C\c2ccc(F)cc2)CN(C(=O)c2ccccc2)C/C1=C\c1ccc(F)cc1`, for which the growth was 25.6% (inactive).
In the case of `O=C1CS/C(=N\Nc2cc(=O)[nH]c3ccccc23)N1c1ccccc1` it was 96.2% (inactive).
As for `CCN1C(=O)/C(=C/C(=O)OC)S/C1=N\NC(=O)c1cc2ccc1/C=C\c1ccc(cc1)/C=C\2`, the figure is 88.4% (inactive); as for `O=C(CI)Nc1ccc(O)c2ccccc12`, -11.9% (active); as for `Cc1ccc(-c2c3c(N)nc(-c4cccnc4)nc3nc3c2c(C)nn3-c2ccccc2)cc1`, 95.6% (inactive).
On to `COc1ccc(N(C)c2nc(Cl)nc3ccn(C)c23)cc1`, for which the growth was -35.3% (active).
`O=C(Nc1cccc(Cl)c1)Nc1nccs1`: the growth is 88.7% (inactive).
As for `Cn1cc(-c2ccc3cc(-c4ccc(CC(=O)Nc5cc(C(C)(C)C)on5)cc4)cnc3c2)cn1`, the figure is -14.3% (active); as for `Cc1nc2sccn2c1-c1csc(Nc2cccc(Cl)c2C)n1`, 36.4% (inactive).
In the case of `N/C(=N\c1nc2ccccc2s1)NC(=O)Nc1ccccc1` it was 12.8% (inactive).
Regarding `COc1cc2nc(Nc3cccc(C(=O)O)c3)nc(N)c2cc1OC`, the growth is 109% (inactive).
On to `CCCCCCCCCCCCCC1=NC(C)(C)CN1C(C)C`, for which the growth was -66.7% (active).
In the case of `Oc1ccc(-c2nn(-c3ccccc3)cc2-c2nc3ccccc3s2)cc1` it was 104% (inactive); in that of `O=C(CI)NCCNc1cccc2c(S(=O)(=O)O)cccc12`, 105% (inactive).
For `CCOC(Cc1c(N)[nH]c(=S)[nH]c1=O)OCC`, the growth was 90.3% (inactive).
As for `CC[N+](CC)=c1ccc2nc3c(cc(N)c4ccccc43)oc-2c1`, the figure is -55.6% (active); as for `CC1(C)C(N)=Nc2cc(OCCCCN3Cc4ccccc4C3)c(OCC3CC3)cc21`, 99.7% (inactive); as for `S=C1N(c2ccccc2)CN(C2CCCCC2)CN1c1ccccc1`, 96.1% (inactive).
In the case of `N[C@@H]1CCC[C@H]1NCCCCN1C(=O)c2cccc3cc([N+](=O)[O-])cc(c23)C1=O` it was 30.5% (inactive).
As for `CNCc1ccccc1CN(CC(=O)Nc1ccc2c(c1)CC1(C2)C(=O)Nc2ncccc21)C(=O)C(C)(C)C` (stereo not given), the figure is 100% (inactive); as for `COc1ccc(C(=O)c2cc(OC)c(OC)c(OC)c2)cc1O`, -29.1% (active); as for `COc1ccc(-c2nnc(N3CCN(C(=O)CN4CCN(c5ccc(OC)cc5)CC4)CC3)nc2-c2ccc(OC)cc2)cc1`, -71.6% (active).
On to `O=C1Nc2ccccc2/C1=C\c1c(-c2ccccc2)nc2ccccn12`, for which the growth is -10.7% (active).
Take `O=C(O)COc1ccc([N+](=O)[O-])cc1Cl`: the growth was 108% (inactive).
With `CCOC(=O)C(CCCCC(NC(C)=O)(C(=O)OCC)C(=O)OCC)(NC(C)=O)C(=O)OCC`, the growth was 104% (inactive).
As for `Cc1cc([N+](=O)[O-])ccc1NC(=O)c1ccc2c(c1)nc(-c1ccccc1)n2C1CCCCC1`, the figure is 64.7% (inactive); as for `Cc1cccc(C)c1NC(=O)Nc1ccccc1`, 104% (inactive).
